Assay outcomes from PubChem BioAssay.
Shown are actives, neighbours in structure and some others; about 12% of the full set was active somewhere.
G9a inh = inhibitors of human histone lysine methyltransferase G9a. G9a H3K9 monomethylation, AlphaScreen, 2 h. Potency, µM (series often up to 102 µM), hits mostly inhibitors. Q96KQ7. 350,000 tested, 8.8% active; further: nearly all actives have a fitted effect of over 75% in size
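Compounds were preincubated with 20 nM G9a for 15 min, after which biotinylated H3K9 peptide (500 nM) and SAM (20 uM) started a 2 h room-temperature reaction. Monomethylated product was quantified by antibody-based AlphaScreen chemiluminescence.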
L3MBTL1 block = inhibitors of human L3MBTL1. 230,000 tested, 0.66% active. Q9Y468. AID 485360. Potency, µM (series often up to 57.1 µM), usual class: inhibitors. AlphaScreen L3MBTL1–H3K9me1 peptide binding; further: nearly all actives have a fitted effect of over 60% in size
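AlphaScreen proximity signal between nickel-chelate acceptor and streptavidin donor beads (final 10 ug/mL) reports binding of 50 nM L3MBTL1 to 75 nM biotin-H3 K9me1 peptide; complex incubated with compounds 30 min at room temperature; cefsulodin titration as control.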
JMJD2A Tudor = inhibitors of human JMJD2A Tudor domain; O75164; AlphaScreen JMJD2A-Tudor / H3K4me3 peptide binding; 390,000 tested, 4.4% active; Potency, µM (highest dose often 114 µM), hits mostly inhibitors; further: nearly all actives have a fitted effect of over 50% in size
Sfp inh = blocks B. subtilis Sfp PPTase activity; Biochemical Sfp PPTase activity, qHTS; Potency, µM, hits mostly inhibitors; 310,000 tested, 3.5% active; AID 1490;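 further: the enzyme is Sfp with the accession as filed and its product quenches rhodamine fluorescence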
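Fluorescence-quenching assay with 15 nM Sfp, 5 uM rhodamine-CoA and 12.5 uM BHQ-2-labelled ybbR peptide in pH 7.6 Hepes/MgCl2 buffer. Enzyme was pre-incubated with compound for 15 min at room temperature. Rate was taken from the 30-min fluorescence change (525/598 nm).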
BAZ2B inh = inhibitors of human BAZ2B bromodomain; Q9UIF8; AlphaScreen BAZ2B-H3K14Ac peptide displacement; Potency, µM (series often up to 114 µM), usual class: inhibitors; 360,000 tested, 4.4% active; AID 504333; further: nearly all actives have a fitted effect of over 60% in size
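AlphaScreen displacement of biotin-H3(5-23)K14Ac peptide (50 nM final) from BAZ2B (50 nM final) in PBS pH 7.4, 0.01% Tween-20; complex preformed 30 min RT, then compounds (top 110 uM) 30 min RT, beads 20 min dark.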
HP1b chromo inh = HP1-beta chromodomain-methylated histone interaction inhibition; AlphaScreen HP1-beta / biotin-H3K9me3 peptide binding; Potency, µM (top dose mostly 114 µM), actives largely listed as inhibitors; 390,000 tested, 0.56% active; AID 540317; further: nearly all actives have a fitted effect of over 70% in size
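HP1-beta protein (50 nM final) preincubated 30 min at room temperature with biotinylated H3(1-18)K9me3 peptide (50 nM) in PBS pH 7.4, 0.01% Tween-20, then compound added for 30 min. AlphaScreen streptavidin donor/nickel chelate acceptor beads (10 ug/mL final), 30 min dark, luminescence read.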
Each line names hits and unclear results; the compound was inactive in the other large screens; ! = a repeat was not active. The call rests on the fitted dose curve; in most records, active means well fitted curve in the direction sought with a large enough effect; inconclusive means small, poorly fitted or top-dose-only effect, or another doubt; inactive means no such curve, though single readings can be large; an effect the other way counts as inactive or inconclusive.

Cc1cccc(N2CCN(S(=O)(=O)c3c(C(=O)N4CCC(C)CC4)c(C)n(C)c3C)CC2)c1C	JMJD2A Tudor inconclusive, BAZ2B inh inconclusive (no result: L3MBTL1 block, Sfp inh)
Cc1ccc(-n2cc(C(=O)Oc3ccc(F)cc3)c3ccccc3c2=O)cc1	none (no result: L3MBTL1 block, Sfp inh)
CCCCOC(=O)c1ccc(NS(=O)(=O)c2c(C)nc3scc(C)n3c2=O)cc1	none (no result: L3MBTL1 block, Sfp inh)
O=C(CC1(O)C(=O)N(CCc2ccccc2)c2ccc(Br)cc21)c1ccc(F)cc1 (configuration not stated)	none (no result: L3MBTL1 block, Sfp inh)
CN(C(=O)COC(=O)CSc1ccc(C(N)=O)cc1[N+](=O)[O-])C1CCS(=O)(=O)C1 (configuration not stated)	none (no result: Sfp inh)
CCN(CC)c1ccc(NC(=S)NC(=O)c2cccs2)cc1	L3MBTL1 block inconclusive, JMJD2A Tudor 18µM, Sfp inh inconclusive, BAZ2B inh 10µM, HP1b chromo inh inconclusive (no result: G9a inh)
CCCN1C(=O)S/C(=C/c2ccc(N3CCOCC3)o2)C1=O	Sfp inh 1.3µM, BAZ2B inh inconclusive
CC(=O)C1=C(C)NC(SCC(N)=O)=C(C#N)C1CC(C)C (configuration not stated)	G9a inh 7.1µM, JMJD2A Tudor 22µM (no result: L3MBTL1 block)
CC1=C([N+](=O)[O-])C(c2ccc(O)c(O)c2)NC(=O)N1 (configuration not stated)	G9a inh 10µM, Sfp inh inconclusive (no result: L3MBTL1 block)
O=C(CCS(=O)CCC(=O)NCc1ccccc1)NCc1ccccc1	G9a inh 50µM
CN1CCc2cccc3c2C1Cc1ccc(O)c(O)c1-3 (configuration not stated)	G9a inh 1.89µM!, JMJD2A Tudor 39.8µM, Sfp inh 56.2µM!, BAZ2B inh inconclusive, HP1b chromo inh inconclusive (no result: L3MBTL1 block)
CSCC[C@H](NC(=O)[C@H](CC(C)C)NC(=O)CNC(=O)[C@H](Cc1ccccc1)NC(=O)[C@H](Cc1ccccc1)NC(=O)[C@H](CCC(N)=O)NC(=O)[C@H](CCC(N)=O)NC(=O)[C@@H]1CCCN1C(=O)[C@H](CCCCN)NC(=O)[C@@H]1CCCN1C(=O)[C@@H](N)CCCN=C(N)N)C(N)=O	none (no result: G9a inh, L3MBTL1 block, JMJD2A Tudor, BAZ2B inh, HP1b chromo inh)
Cc1nnc(C)n1/N=C/c1ccccn1	none
Cc1ccc(Cl)cc1NC1=C/C(=N\S(=O)(=O)c2cccs2)c2ccccc2C1=O	G9a inh 8.91µM, JMJD2A Tudor 2.82µM, BAZ2B inh 10µM, HP1b chromo inh 3.98µM! (no result: L3MBTL1 block)
COc1ccc(CCNC(=O)COC(=O)c2ccccc2NCCO)cc1OC	G9a inh 50µM, JMJD2A Tudor inconclusive (no result: Sfp inh)
CCc1ccc(NC(=O)CC2C(=O)N(c3ccc(Cl)cc3)C(=O)N2C2CCCC2)cc1 (configuration not stated)	G9a inh inconclusive (no result: L3MBTL1 block, Sfp inh)
Cc1ccc2ccc(S(=O)(=O)NCc3ccco3)cc2c1	G9a inh 35.5µM (no result: L3MBTL1 block)
CC1=C(C(=O)OC2CCCCCC2)C(c2cccc(Cl)c2)CC(=O)N1 (configuration not stated)	G9a inh inconclusive (no result: L3MBTL1 block, Sfp inh)
Cc1ccccc1OCC(O)Cn1c(SC(C)C)nc2c1c(=O)[nH]c(=O)n2C (configuration not stated)	G9a inh 3.5µM, JMJD2A Tudor inconclusive, Sfp inh 56µM
COc1ccc(C(=O)CSc2nnc(-c3ccco3)n2CC2CCCO2)cc1 (configuration not stated)	Sfp inh 45µM
COc1ccccc1CNC(=O)c1ccc2c(c1)sc1nc(-c3ccc(F)cc3)cn12	none (no result: L3MBTL1 block, Sfp inh)
CCOC(=O)C1CCN(C(c2ccccc2OC)c2c(O)cc(C)n(CCOC)c2=O)CC1 (configuration not stated)	none (no result: L3MBTL1 block, Sfp inh)
Cc1cc(C)c(NC(=O)C2CCN(C(=O)N3CCOc4ccccc43)CC2)c(C)c1	none (no result: L3MBTL1 block, Sfp inh)
COc1ccc(N2CCN(C(=O)CN3C(=O)CSc4c3c(C)nn4-c3ccccc3)CC2)cc1	none (no result: L3MBTL1 block, Sfp inh)
Cc1ccc(NC(=O)N/C=C/c2ccco2)cc1C	G9a inh 32µM, JMJD2A Tudor inconclusive
Cc1cc(C)nc(NS(=O)(=O)c2ccc(NS(=O)(=O)c3ccc(C#N)cc3)cc2)n1	G9a inh inconclusive (no result: L3MBTL1 block)
Nc1ccccc1-c1ccccc1N	none
CC(C)[C@H]1C=C(C(=O)O)O[C@@H](OCc2ccc(CO)cc2)C1	G9a inh inconclusive, JMJD2A Tudor 89µM, BAZ2B inh inconclusive (no result: L3MBTL1 block)
CCc1c(C)sc2c1CCN(Cc1cccc(F)c1)C2c1ccccc1 (configuration not stated)	JMJD2A Tudor inconclusive, BAZ2B inh inconclusive (no result: L3MBTL1 block, Sfp inh)
O=C(/C=C/c1cccnc1)c1ccc(F)c(F)c1	G9a inh 40µM, Sfp inh 63µM (no result: L3MBTL1 block)
CCOC(=O)c1c(NC(=S)NCC2CCCO2)sc(C)c1C (configuration not stated)	G9a inh 4.5µM, JMJD2A Tudor inconclusive, Sfp inh 22µM, HP1b chromo inh inconclusive (no result: L3MBTL1 block, BAZ2B inh)
CCCCCCCCCCCCCCCC[n+]1cccc2ccccc21	G9a inh 6.3µM, JMJD2A Tudor inconclusive, Sfp inh 25µM, BAZ2B inh 50µM
CC(C(=O)NC1C(=O)N2C(C(=O)O)=C(CSc3nnnn3C)CSC12)n1cc(Br)cn1 (configuration not stated)	G9a inh 28µM, BAZ2B inh 50µM (no result: L3MBTL1 block)
CCCCc1nc2sc3c(SCC(=O)NCc4ccco4)ncnc3c2c2c1CCC2	Sfp inh 45µM, BAZ2B inh inconclusive
Cc1ccc(NC(=O)C(OC(=O)c2cc(C)oc2C)c2ccccc2)cc1 (configuration not stated)	G9a inh 79.4µM
O=C1CC(c2ccc(Cl)c([N+](=O)[O-])c2)c2ccc3ccccc3c2N1 (configuration not stated)	JMJD2A Tudor inconclusive
COc1ccccc1CCNC(=O)CSc1nnc2ccc(-c3ccncc3)nn12	G9a inh 50µM
O=S(=O)(c1ccc(Br)cc1)c1nc(-c2ccco2)oc1NCCCn1ccnc1	G9a inh 45µM, L3MBTL1 block inconclusive, JMJD2A Tudor inconclusive, BAZ2B inh 50µM (no result: Sfp inh)
CCCOc1cccc(C2/C(=C(/O)c3ccc(F)cc3)C(=O)C(=O)N2CCN(C)C)c1 (configuration not stated)	G9a inh inconclusive, JMJD2A Tudor 79µM
COc1cc2c(cc1OC)C(COc1ccc(F)cc1)N(C(=O)c1ccc(S(=O)(=O)N3CCCC3)cc1)CC2 (configuration not stated)	none (no result: L3MBTL1 block, Sfp inh)
CCOC(=O)c1noc2nc(C)n(CC(=O)Nc3cccc(OC)c3)c(=O)c12	none (no result: L3MBTL1 block, Sfp inh)
O=C(CSc1ccccn1)Nc1ccc(F)c([N+](=O)[O-])c1	none
Cc1c(Cl)cn2c(=O)cc(CN3CCN(c4ccccc4)CC3)nc2c1Cl	G9a inh 40µM (no result: L3MBTL1 block)
CC(C)C(=O)Nc1ccc(C(=O)N/N=C/c2cc(Br)cc(Br)c2O)cc1	JMJD2A Tudor inconclusive, BAZ2B inh 7.94µM (no result: G9a inh)
